Of roughly 7,900 targets only a part is listed; those with a hit were picked by preference. About 0.6% of all pairs of compound and target were hits.
What was measured:
Assay in all cases: log2 fold change, soluble protein after heating vs DMSO (PISA); higher = thermal stabilisation; K562 cells, 10 uM, 30 min; active = over 0.2 and 3.5 SD of the protein, either way, in both replicates (recomputed)
[1] = compound: C1=CC=C(C=C1)[C@H](COC2=CC3=C(C=C2)NC(=O)N3)NC(=O)C4=CC=CN(C4=O)CC5=CC(=C(C=C5)F)F
How it was run: (§1)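 K562 cells at 2×10^6 cells/mL were treated with 10 μM compound for 30 min. Aliquots were heated for 3 min across 48°C-58°C, pooled, and extracted in PBS with 0.5% NP-40 at 4°C; soluble protein was the supernatant after 21,000xg for 90 min. Soluble protein was quantified by TMTpro 16plex LC-MS/MS with channel sums equalised, and reported as log2 fold change in thermal stability against DMSO controls, with values from duplicates.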

[2] = compound: CC1=C(SC2=C1C(=N[C@H](C3=NN=C(N32)C)CC(=O)N)C4=CC=C(C=C4)Cl)C
How it was run: as §1

[3] = compound: CC1=C2C(=CC=C1)N=C(N(C2=O)C3=CC=CC=C3C)CN4C=NC5=C(N=CN=C54)N
How it was run: as §1

[4] = compound: Cc1sc2c(c1C)C(c1ccc(Cl)cc1)=N[C@@H](CC(=O)OC(C)(C)C)c1nnc(C)n1-2
How it was run: as §1

[5] = compound: c1ccc([C@@H]2C[C@H]2NC2CCNCC2)cc1
How it was run: as §1

Measured: log2 fold change

CHCHD2 (UniProt Q9Y6H1)
Sequence of UniProt Q9Y6H1 (Q9Y6H1 whole entry, looked up): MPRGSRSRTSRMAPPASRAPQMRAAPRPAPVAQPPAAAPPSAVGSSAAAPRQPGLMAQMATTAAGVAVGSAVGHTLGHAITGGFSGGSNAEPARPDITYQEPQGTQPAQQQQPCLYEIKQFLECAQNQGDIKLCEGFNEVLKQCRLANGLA
inactive: [1] -0.016 | [2] 0.082 | [3] -0.007 | [4] -0.065 | [5] -0.011

CCDC57 (UniProt Q2TAC2)
Sequence of UniProt Q2TAC2 (Q2TAC2 whole entry, looked up): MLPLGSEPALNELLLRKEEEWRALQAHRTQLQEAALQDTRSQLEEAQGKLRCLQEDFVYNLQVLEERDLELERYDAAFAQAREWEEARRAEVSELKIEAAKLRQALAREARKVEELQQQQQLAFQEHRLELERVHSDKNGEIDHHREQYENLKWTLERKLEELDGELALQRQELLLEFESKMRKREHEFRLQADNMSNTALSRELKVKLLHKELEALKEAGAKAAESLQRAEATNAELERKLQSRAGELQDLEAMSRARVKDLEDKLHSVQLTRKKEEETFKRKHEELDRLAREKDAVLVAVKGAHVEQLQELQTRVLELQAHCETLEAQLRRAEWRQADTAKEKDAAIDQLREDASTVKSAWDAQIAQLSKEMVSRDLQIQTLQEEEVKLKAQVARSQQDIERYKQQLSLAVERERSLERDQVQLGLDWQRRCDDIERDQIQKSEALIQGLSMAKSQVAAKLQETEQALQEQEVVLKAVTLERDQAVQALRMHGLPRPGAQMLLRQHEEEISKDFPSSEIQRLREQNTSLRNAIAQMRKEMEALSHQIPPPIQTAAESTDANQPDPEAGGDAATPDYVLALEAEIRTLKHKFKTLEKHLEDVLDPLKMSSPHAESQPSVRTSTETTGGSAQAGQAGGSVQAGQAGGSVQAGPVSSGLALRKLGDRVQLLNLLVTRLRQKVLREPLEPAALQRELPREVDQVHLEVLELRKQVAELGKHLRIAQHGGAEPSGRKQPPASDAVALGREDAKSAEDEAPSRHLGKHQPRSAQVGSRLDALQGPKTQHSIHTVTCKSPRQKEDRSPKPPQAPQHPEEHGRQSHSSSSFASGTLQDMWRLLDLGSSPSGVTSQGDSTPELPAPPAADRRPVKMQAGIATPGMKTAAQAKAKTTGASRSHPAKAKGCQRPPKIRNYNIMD
inactive: [1] 0.015 | [3] 0.047 | [4] -0.161 | [5] -0.139
active: [2] 0.262

CCNB1 (UniProt P14635)
Sequence of UniProt P14635 (P14635 whole entry, looked up): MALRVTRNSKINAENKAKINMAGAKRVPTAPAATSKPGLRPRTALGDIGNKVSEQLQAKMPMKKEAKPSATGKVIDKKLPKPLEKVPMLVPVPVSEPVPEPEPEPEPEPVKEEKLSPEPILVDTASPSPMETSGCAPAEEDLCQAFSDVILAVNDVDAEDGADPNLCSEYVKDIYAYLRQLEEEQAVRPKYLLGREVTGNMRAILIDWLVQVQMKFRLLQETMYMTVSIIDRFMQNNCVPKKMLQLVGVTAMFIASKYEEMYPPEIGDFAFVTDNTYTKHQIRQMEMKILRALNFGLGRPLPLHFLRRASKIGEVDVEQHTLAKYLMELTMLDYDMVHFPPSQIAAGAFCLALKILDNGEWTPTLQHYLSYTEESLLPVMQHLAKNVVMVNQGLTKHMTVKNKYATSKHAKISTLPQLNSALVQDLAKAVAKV
inactive: [1] -0.004 | [2] 0.036 | [3] 0.015 | [4] -0.007 | [5] 0.026

CMTR1 (UniProt Q8N1G2)
Sequence of UniProt Q8N1G2 (Q8N1G2 whole entry, looked up): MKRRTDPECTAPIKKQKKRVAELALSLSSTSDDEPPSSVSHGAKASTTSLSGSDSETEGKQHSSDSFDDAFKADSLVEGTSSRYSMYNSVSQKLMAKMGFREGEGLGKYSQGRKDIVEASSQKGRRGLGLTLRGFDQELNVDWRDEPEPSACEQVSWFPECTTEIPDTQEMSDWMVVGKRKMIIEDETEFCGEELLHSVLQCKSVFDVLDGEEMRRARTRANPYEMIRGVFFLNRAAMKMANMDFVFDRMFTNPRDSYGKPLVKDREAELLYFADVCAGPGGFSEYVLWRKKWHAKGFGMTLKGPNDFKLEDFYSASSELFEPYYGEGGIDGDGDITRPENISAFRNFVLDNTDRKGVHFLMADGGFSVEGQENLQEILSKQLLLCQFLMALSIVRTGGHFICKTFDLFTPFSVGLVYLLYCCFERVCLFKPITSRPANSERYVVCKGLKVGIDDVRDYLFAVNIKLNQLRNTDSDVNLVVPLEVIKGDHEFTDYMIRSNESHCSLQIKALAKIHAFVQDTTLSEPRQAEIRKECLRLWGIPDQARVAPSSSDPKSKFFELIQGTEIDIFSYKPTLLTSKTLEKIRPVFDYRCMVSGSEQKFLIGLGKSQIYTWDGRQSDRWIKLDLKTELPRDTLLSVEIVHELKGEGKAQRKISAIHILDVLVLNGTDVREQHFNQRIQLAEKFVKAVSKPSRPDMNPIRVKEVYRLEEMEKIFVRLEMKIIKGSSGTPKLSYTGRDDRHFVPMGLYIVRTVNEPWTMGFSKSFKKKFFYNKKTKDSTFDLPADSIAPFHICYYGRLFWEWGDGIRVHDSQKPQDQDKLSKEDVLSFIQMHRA
inactive: [1] -0.008 | [2] 0.033 | [3] 0.07 | [4] -0.009 | [5] -0.04

CLSPN (UniProt Q9HAW4)
Sequence of UniProt Q9HAW4 (Q9HAW4 whole entry, looked up): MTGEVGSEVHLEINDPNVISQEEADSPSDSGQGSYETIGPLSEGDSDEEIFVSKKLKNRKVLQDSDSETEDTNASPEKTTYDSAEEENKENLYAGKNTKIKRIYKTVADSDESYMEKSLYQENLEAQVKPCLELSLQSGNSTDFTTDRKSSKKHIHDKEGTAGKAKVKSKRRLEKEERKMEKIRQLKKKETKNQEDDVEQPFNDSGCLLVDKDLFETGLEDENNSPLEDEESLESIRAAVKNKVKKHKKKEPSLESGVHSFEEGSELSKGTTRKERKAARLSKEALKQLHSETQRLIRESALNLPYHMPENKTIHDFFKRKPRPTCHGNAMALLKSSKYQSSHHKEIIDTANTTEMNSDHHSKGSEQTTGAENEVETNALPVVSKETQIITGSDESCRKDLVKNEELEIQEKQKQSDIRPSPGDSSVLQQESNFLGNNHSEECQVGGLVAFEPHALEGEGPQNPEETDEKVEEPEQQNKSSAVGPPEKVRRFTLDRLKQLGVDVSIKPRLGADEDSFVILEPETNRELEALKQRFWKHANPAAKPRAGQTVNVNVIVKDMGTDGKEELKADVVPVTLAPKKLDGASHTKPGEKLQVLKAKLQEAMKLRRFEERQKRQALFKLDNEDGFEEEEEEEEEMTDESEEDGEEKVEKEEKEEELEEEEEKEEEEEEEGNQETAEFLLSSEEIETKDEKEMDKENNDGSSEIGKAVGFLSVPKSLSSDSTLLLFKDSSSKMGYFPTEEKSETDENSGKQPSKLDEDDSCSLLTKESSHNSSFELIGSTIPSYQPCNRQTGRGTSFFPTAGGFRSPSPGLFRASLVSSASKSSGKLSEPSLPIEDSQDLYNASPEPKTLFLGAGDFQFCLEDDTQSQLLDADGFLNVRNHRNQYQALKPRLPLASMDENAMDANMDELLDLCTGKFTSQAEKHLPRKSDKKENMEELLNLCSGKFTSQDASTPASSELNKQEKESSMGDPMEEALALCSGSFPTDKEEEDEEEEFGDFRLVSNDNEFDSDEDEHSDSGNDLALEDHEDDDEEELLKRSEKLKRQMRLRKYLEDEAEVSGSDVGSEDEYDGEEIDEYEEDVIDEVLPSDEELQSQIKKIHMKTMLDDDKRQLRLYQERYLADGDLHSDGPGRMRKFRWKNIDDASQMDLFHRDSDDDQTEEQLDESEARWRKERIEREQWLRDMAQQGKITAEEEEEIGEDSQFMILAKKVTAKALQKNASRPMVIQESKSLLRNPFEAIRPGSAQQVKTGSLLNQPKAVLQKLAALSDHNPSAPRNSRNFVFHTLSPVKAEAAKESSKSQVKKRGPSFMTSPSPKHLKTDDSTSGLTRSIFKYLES
inactive: [1] 0.002 | [2] -0.009 | [3] -0.043 | [4] -0.004 | [5] 0.036

CSE1L (UniProt P55060)
Sequence of UniProt P55060 (P55060 whole entry, looked up): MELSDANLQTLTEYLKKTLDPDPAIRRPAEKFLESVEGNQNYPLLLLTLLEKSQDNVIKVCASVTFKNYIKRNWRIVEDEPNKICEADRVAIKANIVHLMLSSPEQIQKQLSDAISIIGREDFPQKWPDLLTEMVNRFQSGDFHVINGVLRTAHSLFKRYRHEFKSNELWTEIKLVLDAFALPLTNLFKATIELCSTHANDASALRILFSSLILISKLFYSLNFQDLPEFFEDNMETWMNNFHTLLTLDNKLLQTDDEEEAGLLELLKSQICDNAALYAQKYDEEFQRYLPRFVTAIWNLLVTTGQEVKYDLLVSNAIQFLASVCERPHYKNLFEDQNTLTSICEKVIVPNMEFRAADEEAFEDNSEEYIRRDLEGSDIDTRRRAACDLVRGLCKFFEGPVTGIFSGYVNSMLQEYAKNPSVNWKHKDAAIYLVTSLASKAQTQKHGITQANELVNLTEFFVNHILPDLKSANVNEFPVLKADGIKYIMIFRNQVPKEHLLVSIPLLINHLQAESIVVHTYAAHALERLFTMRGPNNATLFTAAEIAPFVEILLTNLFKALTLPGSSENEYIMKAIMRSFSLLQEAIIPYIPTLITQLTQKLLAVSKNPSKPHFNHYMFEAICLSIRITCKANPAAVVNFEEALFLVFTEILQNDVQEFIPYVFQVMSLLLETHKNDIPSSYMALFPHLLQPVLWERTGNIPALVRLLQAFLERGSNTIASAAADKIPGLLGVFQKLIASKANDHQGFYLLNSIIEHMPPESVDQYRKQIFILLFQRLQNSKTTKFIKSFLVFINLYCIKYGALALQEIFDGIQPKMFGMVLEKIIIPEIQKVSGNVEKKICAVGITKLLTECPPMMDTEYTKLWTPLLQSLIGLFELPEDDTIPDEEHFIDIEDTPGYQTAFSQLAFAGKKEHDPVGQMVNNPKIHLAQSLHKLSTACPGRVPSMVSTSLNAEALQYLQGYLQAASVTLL
inactive: [1] -0.024 | [2] 0.063 | [3] 0.033 | [4] -0.028 | [5] -0.009

CHCHD1 (UniProt Q96BP2)
inactive: [1] 0.07 | [2] -0.056 | [3] -0.031 | [4] 0.168 | [5] 0.021

CMTM3 (UniProt Q96MX0)
Sequence of UniProt Q96MX0 (Q96MX0 whole entry, looked up): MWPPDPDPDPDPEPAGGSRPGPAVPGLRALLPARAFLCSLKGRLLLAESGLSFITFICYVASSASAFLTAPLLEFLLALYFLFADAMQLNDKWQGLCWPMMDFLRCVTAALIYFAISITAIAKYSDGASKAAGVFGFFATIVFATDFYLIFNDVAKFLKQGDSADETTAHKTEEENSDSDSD
inactive: [1] -0.179 | [2] -0.001 | [3] -0.056 | [4] 0.044 | [5] 0.081

CNDP2 (UniProt Q96KP4)
inactive: [1] -0.006 | [2] 0.039 | [3] 0.023 | [4] 0.009 | [5] -0.041

— the supplement of paper PMC10849652
